A number with no mark means an inactive call.
What follows are molecules tested against T1, USP48 (UniProt Q86UV5) (assay: log2 ratio of Biotin-Ahx-Ub-VS probe labelling (fragment/DMSO); higher = less target engagement (more negative = stronger competition), active = hit call of the paper (q ≤ 0.05, log2 ratio ≤ -1)). Settings: compound concentration: 200 uM; treatment time: 3 h.
T1 sequence (whole entry): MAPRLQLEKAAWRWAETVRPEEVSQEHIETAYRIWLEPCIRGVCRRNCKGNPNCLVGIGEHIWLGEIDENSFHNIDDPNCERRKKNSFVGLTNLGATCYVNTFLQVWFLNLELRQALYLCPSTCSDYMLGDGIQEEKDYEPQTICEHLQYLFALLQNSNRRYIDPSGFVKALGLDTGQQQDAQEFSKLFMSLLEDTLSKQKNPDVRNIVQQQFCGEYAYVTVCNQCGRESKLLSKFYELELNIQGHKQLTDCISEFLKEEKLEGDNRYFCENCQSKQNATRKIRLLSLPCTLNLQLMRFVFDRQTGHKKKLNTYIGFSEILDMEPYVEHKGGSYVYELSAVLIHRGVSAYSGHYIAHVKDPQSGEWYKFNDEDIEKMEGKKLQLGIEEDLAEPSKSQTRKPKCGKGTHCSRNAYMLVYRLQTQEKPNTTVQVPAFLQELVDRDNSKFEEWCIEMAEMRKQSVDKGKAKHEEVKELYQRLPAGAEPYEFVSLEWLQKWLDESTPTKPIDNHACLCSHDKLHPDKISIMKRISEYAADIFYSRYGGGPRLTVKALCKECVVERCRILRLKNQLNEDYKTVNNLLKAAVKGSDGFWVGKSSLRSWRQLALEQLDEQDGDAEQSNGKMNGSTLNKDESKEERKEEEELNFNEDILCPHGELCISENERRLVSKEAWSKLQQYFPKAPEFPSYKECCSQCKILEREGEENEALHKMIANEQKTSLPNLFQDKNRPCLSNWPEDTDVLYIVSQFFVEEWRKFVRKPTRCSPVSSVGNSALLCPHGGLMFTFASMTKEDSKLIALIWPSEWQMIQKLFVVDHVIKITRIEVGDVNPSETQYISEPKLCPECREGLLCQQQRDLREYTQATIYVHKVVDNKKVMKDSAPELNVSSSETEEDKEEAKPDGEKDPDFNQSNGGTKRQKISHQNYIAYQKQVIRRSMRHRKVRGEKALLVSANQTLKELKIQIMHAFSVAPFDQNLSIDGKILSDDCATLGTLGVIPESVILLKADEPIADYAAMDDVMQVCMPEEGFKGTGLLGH
Procedure, shortened: (§1)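 Labelling with Biotin-Ahx-Ub-VS (0.5 µM final, 1 h) followed a 3 h triplicate treatment of HEK293T lysate (495 µg per sample, Tris/CHAPS/IGEPAL buffer with protease inhibitors) with fragment at 200 µM or vehicle. Labelled DUBs were NeutrAvidin-enriched, digested with LysC and trypsin, and run by diaPASEF LC-MS/MS. The values, average log2 fragment/vehicle ratios by unpaired t-test, come from global-median-normalised Spectronaut label-free quantities. Proteins with ≥2 unique peptides were used.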

| SMILES | log2 ratio of Biotin-Ahx-Ub-VS probe labelling |
| --- | --- |
| CNC(=O)C1CCN(C(=O)CCl)CC1 | -0.0361 |
| O=C(CCl)Nc1cccc(NC(=O)c2ccccc2)c1 | -0.0133 |
| Cc1ccc(N2CCC(NC(=O)CCl)C2=O)cc1 (stereo not given) | 0.139 |
| Cc1cccc(C(CNC(=O)CCl)N2CCOCC2)c1.Cl (stereo not given) | -0.106 |
| O=C(CCl)N1CCC(C(O)c2ccc(F)cc2)CC1 (stereo not given) | 0.00604 |
| Cc1ccccc1C1(CNC(=O)CCl)CCOCC1 | -0.295 |
| CC(O)CC1CCN(C(=O)CCl)CC1 (stereo not given) | 0.00631 |
| COc1cc(Cl)c(C)cc1NC(=O)CCl | -0.36 |
| Cl.O=C(CCl)NCCN1CCc2ccccc21 | -0.343 |
| CN(C)S(=O)(=O)c1ccccc1CNC(=O)CCl | -0.169 |
| CN1c2ccccc2C(NC(=O)CCl)CS1(=O)=O (stereo not given) | -0.464 |
| CNC(=O)Cn1cc(NC(=O)CCl)cn1 | 0.0267 |
| Cc1ccc(N(CCC#N)C(=O)CCl)cc1C | -1.01 (active) |
| Cc1cccc(N2CCC(NC(=O)CCl)C2=O)c1 (stereo not given) | -0.138 |
| Cc1ccc(CC(NC(=O)CCl)c2ccccn2)cc1.Cl (stereo not given) | 0.0528 |
| O=C(CCl)N[C@H]1CCS(=O)(=O)c2ccccc21 | -0.022 |
| O=C(CCl)N1CCC(c2noc3cc(F)ccc23)CC1 | -0.806 |
| C/C(=C\CNC(=O)CCl)c1cnn(C)c1.Cl | -0.224 |

| SMILES | log2 ratio of Biotin-Ahx-Ub-VS probe labelling |
| --- | --- |
| CN(C)C(=O)c1ccc(CNC(=O)CCl)cc1 | 0.0435 |
| Cc1nc(CNC(=O)CCl)c2ccccn12.Cl | 0.164 |
| O=C(CCl)NC1(c2ccc3c(c2)OCCO3)CCCC1 | -0.261 |
| N#Cc1ccc(CNC(=O)CCl)cc1 | -0.167 |
| CC(NC(=O)CCl)c1cc2n(n1)CCCC2.Cl (stereo not given) | -0.017 |
| O=C(CCl)N1CC=C(c2c[nH]c3ccccc23)CC1 | -0.728 |
| CCN1C(=O)C2CN(C(=O)CCl)CCN2C1=O (stereo not given) | -0.1 |
| NC(=O)C1CCCN(C(=O)CCl)C1 (stereo not given) | -0.259 |
| CC(=O)C1CCCCN1C(=O)CCl (stereo not given) | -0.362 |
| CC1CCc2onc(CNC(=O)CCl)c2C1 (stereo not given) | 0.185 |
| CCC1c2ccsc2CCN1C(=O)CCl (stereo not given) | -0.725 |
| O=C(O)C1Cc2ccccc2CN1C(=O)CCl (stereo not given) | -0.543 |
| Cl.O=C(CCl)N[C@H]1C[C@@H](n2cccn2)C1 | 0.0582 |
| O=C(CCl)N1CCc2sccc2C1 | -0.677 |
| CC(NC(=O)CCl)c1csc(-c2ccccc2)n1.Cl (stereo not given) | -0.587 |
| Cc1ccc(N(C(=O)CCl)C2C=CS(=O)(=O)C2)cc1 (stereo not given) | -0.839 |
| O=C(CCl)NCc1ccc(Cl)cc1 | 0.107 |

Each molecule was assayed against T2, USP5 (UniProt P45974) in the same assay as above. Settings: compound concentration: 200 uM; treatment time: 3 h.
T2 sequence (whole entry): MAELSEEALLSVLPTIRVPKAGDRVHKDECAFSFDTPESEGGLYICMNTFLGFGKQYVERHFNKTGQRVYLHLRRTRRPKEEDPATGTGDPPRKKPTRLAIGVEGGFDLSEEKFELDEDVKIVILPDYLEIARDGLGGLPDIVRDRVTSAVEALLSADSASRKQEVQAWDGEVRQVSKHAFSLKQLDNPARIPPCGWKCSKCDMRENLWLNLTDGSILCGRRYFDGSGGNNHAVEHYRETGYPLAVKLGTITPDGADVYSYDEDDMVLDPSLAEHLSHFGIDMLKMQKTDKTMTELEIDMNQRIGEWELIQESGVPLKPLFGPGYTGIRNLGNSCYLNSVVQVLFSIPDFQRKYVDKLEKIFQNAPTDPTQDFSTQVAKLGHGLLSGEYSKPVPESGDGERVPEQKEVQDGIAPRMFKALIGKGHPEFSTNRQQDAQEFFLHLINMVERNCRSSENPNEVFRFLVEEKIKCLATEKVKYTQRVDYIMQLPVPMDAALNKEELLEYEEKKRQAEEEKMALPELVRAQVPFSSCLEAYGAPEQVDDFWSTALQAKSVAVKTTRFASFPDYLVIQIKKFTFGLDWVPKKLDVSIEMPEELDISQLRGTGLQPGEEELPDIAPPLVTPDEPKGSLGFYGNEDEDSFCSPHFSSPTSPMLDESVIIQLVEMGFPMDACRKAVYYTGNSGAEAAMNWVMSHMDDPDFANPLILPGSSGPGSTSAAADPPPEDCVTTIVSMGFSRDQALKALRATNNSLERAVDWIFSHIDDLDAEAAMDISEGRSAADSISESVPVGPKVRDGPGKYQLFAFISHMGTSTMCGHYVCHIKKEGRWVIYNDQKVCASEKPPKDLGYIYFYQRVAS
Procedure, shortened: as §1

| SMILES | log2 ratio of Biotin-Ahx-Ub-VS probe labelling |
| --- | --- |
| CNC(=O)C1CCN(C(=O)CCl)CC1 | -0.203 |
| O=C(CCl)Nc1cccc(NC(=O)c2ccccc2)c1 | 0.0977 |
| Cc1ccc(N2CCC(NC(=O)CCl)C2=O)cc1 (stereo not given) | 0.412 |
| Cc1cccc(C(CNC(=O)CCl)N2CCOCC2)c1.Cl (stereo not given) | -0.22 |
| O=C(CCl)N1CCC(C(O)c2ccc(F)cc2)CC1 (stereo not given) | 0.131 |
| Cc1ccccc1C1(CNC(=O)CCl)CCOCC1 | 0.17 |
| CC(O)CC1CCN(C(=O)CCl)CC1 (stereo not given) | -0.447 |
| COc1cc(Cl)c(C)cc1NC(=O)CCl | -0.267 |
| Cl.O=C(CCl)NCCN1CCc2ccccc21 | -0.362 |
| CN(C)S(=O)(=O)c1ccccc1CNC(=O)CCl | 0.419 |
| CN1c2ccccc2C(NC(=O)CCl)CS1(=O)=O (stereo not given) | 0.146 |
| CNC(=O)Cn1cc(NC(=O)CCl)cn1 | -0.241 |
| Cc1ccc(N(CCC#N)C(=O)CCl)cc1C | 0.408 |
| Cc1cccc(N2CCC(NC(=O)CCl)C2=O)c1 (stereo not given) | -0.179 |
| Cc1ccc(CC(NC(=O)CCl)c2ccccn2)cc1.Cl (stereo not given) | -0.125 |
| O=C(CCl)N[C@H]1CCS(=O)(=O)c2ccccc21 | -0.472 |
| O=C(CCl)N1CCC(c2noc3cc(F)ccc23)CC1 | 0.182 |
| C/C(=C\CNC(=O)CCl)c1cnn(C)c1.Cl | -0.543 |

| SMILES | log2 ratio of Biotin-Ahx-Ub-VS probe labelling |
| --- | --- |
| CN(C)C(=O)c1ccc(CNC(=O)CCl)cc1 | 0.373 |
| Cc1nc(CNC(=O)CCl)c2ccccn12.Cl | 0.133 |
| O=C(CCl)NC1(c2ccc3c(c2)OCCO3)CCCC1 | 0.179 |
| N#Cc1ccc(CNC(=O)CCl)cc1 | 0.0355 |
| CC(NC(=O)CCl)c1cc2n(n1)CCCC2.Cl (stereo not given) | -0.437 |
| O=C(CCl)N1CC=C(c2c[nH]c3ccccc23)CC1 | -0.577 |
| CCN1C(=O)C2CN(C(=O)CCl)CCN2C1=O (stereo not given) | 0.0692 |
| NC(=O)C1CCCN(C(=O)CCl)C1 (stereo not given) | -0.0828 |
| CC(=O)C1CCCCN1C(=O)CCl (stereo not given) | -0.139 |
| CC1CCc2onc(CNC(=O)CCl)c2C1 (stereo not given) | 0.386 |
| CCC1c2ccsc2CCN1C(=O)CCl (stereo not given) | -0.159 |
| O=C(O)C1Cc2ccccc2CN1C(=O)CCl (stereo not given) | -0.0229 |
| Cl.O=C(CCl)N[C@H]1C[C@@H](n2cccn2)C1 | -0.126 |
| O=C(CCl)N1CCc2sccc2C1 | -0.108 |
| CC(NC(=O)CCl)c1csc(-c2ccccc2)n1.Cl (stereo not given) | -0.0456 |
| Cc1ccc(N(C(=O)CCl)C2C=CS(=O)(=O)C2)cc1 (stereo not given) | 0.431 |
| O=C(CCl)NCc1ccc(Cl)cc1 | -0.0207 |
